Screening data: PubChem BioAssay, National Center for Advancing Translational Sciences (NCATS)
WRN helicase inh – inhibitors of human WRN helicase; Q14191; WRN helicase unwinding, fluorescent forked duplex, kinetic; Potency, µM (titrated, usually from 114 µM), for the others: top-dose activity change, negative = inhibition, usual class: inhibitors; 0.46% of 360,000 active; AID 651768; also: % is scaled to controls: 0 for no effect and ±100 for the full control effect; nearly all actives have a fitted effect of over 55% in size
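Kinetic red-fluorescence monitoring (525/598 nm) tracks WRN helicase activity after 100 nM fluorophore-quencher forked duplex and 2 mM ATP are added to 20 nM enzyme pretreated 15 min at room temperature with compound.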
Pol iota inh – inhibitors of human DNA polymerase iota; 1% of 390,000 active; Pol iota fluorescent replication assay, 10 min; AID 588590; Potency, µM (highest dose often 115 µM), without a hit: at the highest dose activity, negative = inhibition, actives largely listed as inhibitors
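Fluorescent replication assay read twice, at 0 min and 10 min after adding 50 nM (final) substrate. Enzyme (10 nM) and compounds were first incubated 15 min at room temperature; enzyme-free buffer wells were negative controls.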
FEN1 inh – human FEN1 inhibition. 0.35% of 390,000 active. Recombinant FEN1 flap cleavage, fluorescence, 15 min. P39748. Potency, µM (highest dose often 114 µM), inactives show at the highest dose activity change, negative = inhibition, usual class: inhibitors; also: % is scaled to controls: 0 for no effect and ±100 for the full control effect; nearly all actives have a fitted effect of over 65% in size
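Enzyme 10 nM, 15 min RT preincubation with compound; start with substrate 50 nM final; reads at 0 and 15 min; qHTS titration, four-parameter Hill fit.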
Pol kappa inh – blocks human DNA polymerase kappa activity; purified Pol kappa, fluorescent DNA synthesis assay, 10 min; Q9UBT6; 0.53% of 400,000 active; Potency, µM (series often up to 107 µM), for inactives: top-dose activity, negative = inhibition, actives largely listed as inhibitors; also: % is scaled to controls: 0 for no effect and ±100 for the full control effect
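Readout: fluorescence, taken kinetically at 0 and 10 min. Conditions: 10 nM Pol kappa, 15 min RT compound preincubation, 50 nM substrate final. Controls: enzyme-free buffer wells.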
POLB inh – blocks human DNA polymerase beta activity; P06746; Pol beta primer extension/strand displacement, fluorescence kinetic; Potency, µM (doses to about 114 µM), without a hit: at the top dose activity change, negative = inhibition, hits mostly inhibitors; 1.3% of 340,000 active; also: % is scaled to controls: 0 for no effect and ±100 for the full control effect
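Preincubation: enzyme (10 nM) with compound, 15 min, RT. Reaction: substrate added to 50 nM final. Reads: 0 and 10 min. Analysis: normalized, Hill fit.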
Pol eta inh – DNA polymerase eta (human) inhibition. Q9Y253. recombinant Pol eta, fluorescent DNA replication assay. Potency, µM (series often up to 114 µM), inactives show at the highest dose activity change, negative = inhibition, actives largely listed as inhibitors. 1.2% of 390,000 active; also: % is scaled to controls: 0 for no effect and ±100 for the full control effect
Target sequence (Q9Y253 whole entry, looked up): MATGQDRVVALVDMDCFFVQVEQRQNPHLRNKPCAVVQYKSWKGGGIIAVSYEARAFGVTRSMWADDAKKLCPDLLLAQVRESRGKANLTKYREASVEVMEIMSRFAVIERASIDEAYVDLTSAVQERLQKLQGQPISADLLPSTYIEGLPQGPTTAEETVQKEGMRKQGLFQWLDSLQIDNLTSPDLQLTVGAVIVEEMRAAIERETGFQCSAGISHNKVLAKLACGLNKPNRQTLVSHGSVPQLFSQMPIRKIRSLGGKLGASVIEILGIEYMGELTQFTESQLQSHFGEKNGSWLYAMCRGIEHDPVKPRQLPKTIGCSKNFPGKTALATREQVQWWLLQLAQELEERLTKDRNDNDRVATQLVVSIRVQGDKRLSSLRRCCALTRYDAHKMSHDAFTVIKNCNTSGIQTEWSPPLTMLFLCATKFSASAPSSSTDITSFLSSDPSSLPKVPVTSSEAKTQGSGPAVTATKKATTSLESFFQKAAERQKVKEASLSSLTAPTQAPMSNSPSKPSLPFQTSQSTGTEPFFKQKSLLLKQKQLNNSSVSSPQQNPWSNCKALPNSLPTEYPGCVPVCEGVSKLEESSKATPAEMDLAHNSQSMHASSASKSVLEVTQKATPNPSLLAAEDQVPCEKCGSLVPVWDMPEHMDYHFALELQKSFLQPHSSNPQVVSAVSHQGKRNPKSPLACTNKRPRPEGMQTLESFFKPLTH
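Fluorescent replication assay: 50 nM final substrate added after a 15 min room-temperature compound preincubation with 10 nM enzyme. Signal taken at 0 min and again at 10 min.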
* hit, by the source's call; ? = inconclusive; · = not tested or not shown; ! = not confirmed by another sample; [ ] = another dose, or the depositor's remark. Shown are actives, neighbours in structure and some others; about 2.4% of the full set was active somewhere. Calls follow the shape of the dose curve; as a rule, active = well fitted curve in the direction sought with a large enough effect; inconclusive = small, poorly fitted or top-dose-only effect, or another doubt; inactive = no such curve, though single readings can be large; an effect the other way counts as inactive or inconclusive. Potency is read from the fitted curve at half-maximal effect.

SMILES	WRN helicase inh	Pol iota inh	FEN1 inh	Pol kappa inh	POLB inh	Pol eta inh
CCOC(=O)Nc1ccc(NCc2ccc(F)cc2)nc1N	-0.9%[11.6 µM]	3.98µM*	?	-9.3%[60.1 µM]	0.8%[57.1 µM]	28.2µM*
c1ccc(CCN2CCCCC2)cc1	·	20.7%	2.9%	4.5%	·	·
CC1CCN(C(CC(=O)c2ccccc2)C(=O)c2ccccc2)CC1 (centres undefined)	7.94µM*	?	-19.8%	-4.9%	·	-16.4%
CCCOCCN(C(=O)CCl)c1c(CC)cccc1CC	·	·	·	15.2%[60.1 µM]	·	·
N[C@@H](CCl)C(=O)O	-2.4%	-4.3%[58.9 µM]	-2.7%	-10.6%[60.1 µM]	15.3%[57.1 µM]	1.1%[57.1 µM]
O=c1[nH]c(=S)[nH]c(O)c1N=Nc1ccc(S(=O)(=O)N2CCc3ccccc32)cc1	-24.0%[57.1 µM]	39.1%	-1.1%	-12.3%	79.4µM*	-13.1%
CN1CCC2(CC1)C(C#N)=C(N)NC(S)=C2C#N	56.2µM*!	-11.7%	-22.6%	-22.4%	?	-16.5%
O=C(Cn1ncc2c3ccccc3n(Cc3cccc(Cl)c3)c2c1=O)N1CCC2(CC1)OCCO2	-8.8%	?	-11.2%	-18.1%	17.8µM*	?
O=C(Oc1ccccc1)N1CCC2(CCN(Cc3ccccc3)CC2)CC1	·	·	·	1.9%[60.1 µM]	·	·
Cc1ccc(/C=C2\C(=O)NC(=O)N(CCc3ccc(F)cc3)C2=O)s1	-14.5%	111.7%	-0.7%	-2.6%	0.3%	-1.3%
CN1C(=O)C(=Cc2ccccc2OCc2ccc(Cl)cc2)C(=O)N(C)C1=O	-24.4%[57.1 µM]	55.1%	-1.2%	-9.5%	0.3%	-3.3%
COc1cccc(N2C(=O)NC(=O)/C(=C/c3ccc4c(c3)Cc3ccccc3-4)C2=O)c1	44.7µM*	?	?	-17.5%	-19.6%	0.8%
Cc1ccc2nc(N3CCN(C)CC3)[nH]c2c1	-8.6%	-9.8%	-1.1%	-19.2%	-0.8%	-0.7%
NC(Cc1cc(O)c(O)cc1O)C(=O)O (centres undefined)	·	0.398µM*	3.16µM*	0.67µM*	0.112µM*	0.282µM*
CCOC(=O)Cn1cc(C=C2C(=O)N(C)C(=O)N(C)C2=O)c2ccccc21	-16.5%	30.7%	-14.3%	70.6%	7.6%	-8.6%
COc1ccc2c(c1)CCc1c(C(=O)Nc3c(C)nn(Cc4ccccc4C)c3C)noc1-2	·	43.4%	-16.8%	-13.2%	18.9%	-15.3%
CCN(CC)C(=O)c1c(C)[nH]c(=S)c(C#N)c1-c1ccco1	50.1µM*	101.9%	-0.3%	3.7%	0.7%	-13.8%
O=c1[nH]c(=S)n(Cc2ccco2)c(O)c1C=NCc1cccs1	?	22.4µM*	-12.4%	50.1µM*	12.6µM*	22.4µM*
CCCCn1c(NS(=O)(=O)c2ccc(C)cc2)c(C(=O)OCC)c2nc3ccccc3nc21	-24.4%	2.51µM*	-17.0%	-1.2%	9.8%	-7.0%
CC[C@]1(O)CC[C@H]2[C@@H]3CCC4=CCCC[C@@H]4[C@H]3CC[C@@]21C	·	·	·	4.8%[19.4 µM]	·	·
CC(=O)NCC(N)C(=O)c1ccc(Cl)c(Cl)c1 (centres undefined)	·	-1.1%	-5.9%	11.7%	·	·
C=CCSC1=N/C(=C\c2cc(OC)c3c(c2)OCO3)C(=O)S1	-21.9%	?	-16.8%	-20.8%	22.4µM*	?
ClCCN(CCCl)c1ccc(C=Nc2ccc(/C=C/c3ccncc3)cc2)cc1	·	3.2%	-6.6%	-13.7%	·	·
C[C@H]1O[C@@H](O[C@H]2[C@@H](O)C[C@@H](O[C@H]3[C@@H](O)C[C@H](O[C@H]4CC[C@@]5(C)[C@H](CC[C@@H]6[C@@H]5CC[C@]5(C)[C@@H](C7=CC(=O)OC7)CC[C@]65O)C4)O[C@@H]3C)O[C@@H]2C)C[C@H](O)[C@@H]1O	·	·	18.2%	·	·	·
Nc1nc(O)c(-c2ccccc2)o1	·	·	·	-2.7%[19.4 µM]	·	·
SMILES	WRN helicase inh	Pol iota inh	FEN1 inh	Pol kappa inh	POLB inh	Pol eta inh
CCC(C)N1C(=O)/C(=C\c2cc3c4c(c2)CCCN4CCC3)C(=O)NC1=S (centres undefined)	?	?	7.7%	-34.2%	44.7µM*	?
CN(C)C1C(=O)C(C(N)=O)=C(O)C2(O)C(=O)C3=C(O)c4c(O)cccc4C(C)(O)C3C(O)C12 (centres undefined)	-35.3%	-8.4%	-8.3%	-3.6%	11.2µM*	-9.0%
CCC(=O)CCCCC[C@@H]1NC(=O)[C@H]2CCCCN2C(=O)[C@H]([C@@H](C)CC)NC(=O)[C@H](Cc2cn(OC)c3ccccc23)NC1=O	·	·	·	-7.8%[60.1 µM]	·	·
CC(=O)N1CCN(c2ccc(OCC3CO[C@@](Cn4ccnc4)(c4ccc(Cl)cc4Cl)O3)cc2)CC1 (some centres undefined)	·	·	·	-4.1%[60.1 µM]	·	·
CN1CC[C@@]2(C)c3cc(O)ccc3N(C)C12 (some centres undefined)	·	28.2µM*!	10.1%	-4.6%[60.1 µM]	-7.6%[57.1 µM]	?
CN(N=O)c1ccc(O)c(O)c1	·	0.794µM*	·	2.38µM*	0.631µM*	0.891µM*
O=C(Nc1cccc(F)c1)N1CC2(CCNCC2)C1	·	·	·	-2.6%[60.1 µM]	·	·
C/C=C(\C)C(=O)N[C@@H](c1ccccc1)[C@@H](O)C(=O)O[C@H]1C[C@@]2(O)[C@@H](OC(=O)c3ccccc3)C3[C@](C)(C(=O)[C@H](OC(C)=O)C(=C1C)C2(C)C)[C@@H](O)C[C@H]1OC[C@@]31OC(C)=O (some centres undefined)	1.8%	17.4%	-0.7%	0.2%	2.0%	-17.0%
CCCCCn1c(N)c(C(=O)NCc2cccs2)c2nc3ccccc3nc21	-4.5%	22.4µM*	-18.5%	-0.6%	15.1%	-12.5%
CNCCc1ccc(O)c(O)c1	10.0%	89.1µM*	·	?	-0.5%[57.1 µM]	-5.8%[57.1 µM]
CC1(C)C[C@H]2C=C(C=O)[C@]3(C=O)C[C@]3(C)[C@H]2C1	-2.2%	44.7µM*	-4.5%	?	20µM*	-10.5%
Oc1ccc(/C=N/NP(=S)(c2ccccc2)c2ccccc2)c(O)c1O	?	?	?	-39.6%	14.1µM*	?
O=C(CN1CCCC2CCCCC21)c1ccc(I)cc1 (centres undefined)	·	8.6%	-5.4%	-8.0%	·	·
O=C1OC(c2ccc(O)c(S(=O)(=O)O)c2)(c2ccc(O)c(S(=O)(=O)O)c2)c2c(Br)c(Br)c(Br)c(Br)c21	·	·	·	28.2µM*	·	·
O=C1NC(=O)N(c2ccc(Cl)cc2)C(=O)/C1=C/c1coc2ccc(O)cc2c1=O	?	?	-18.8%	?	?	?
Cc1ccc(NC(=O)Nc2ccc3nc(N4CCN(C)CC4)cc(C)c3c2)cc1F	·	?	15.4%	-13.7%	-0.3%	-12.6%
CC[C@H](C)/C=C(C)/C=C/C1=CC2=C(Cl)C(=O)[C@@](C)(OC(C)=O)C(=O)C2=CO1	44.7µM*	?	?	?	·	20µM*
CCCCn1c(O)c(/C=N/NC(=O)c2ccncc2)c(=O)[nH]c1=S	31.6µM*	91.7%	-6.3%	-4.1%	?	?
Cc1cc([N+](=O)[O-])c(Cl)cc1NC(=O)C(C)C	3.6%	4.8%	-3.6%	-11.3%	9.4%	-14.4%
NC(N)=Nc1ccc2[nH]c3c(c2c1)C[C@@]1(O)[C@H]2Cc4ccc(O)c5c4[C@@]1(CCN2CC1CC1)[C@H]3O5	?	?	50.1µM*	-19.7%[60.1 µM]	3.5%[57.1 µM]	-28.1%
